Bioassay records (PubChem)
In the library only some 2.7% were active in any assay of this set; here they are far more common.
F508del corr = CFTR F508del correction in bronchial cells; activity (quench increase), % at 7.58 µM; CFBE cells, YFP halide quenching; stimulated with forskolin plus potentiator P3; % fluorescence drop versus neutral controls; 0.36% of 350,000 active;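 active = mean added fluorescence quench of at least 8% versus neutral control, with both replicates also reaching 8%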;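 note: cells transiently co-express mutant CFTR-F508del with the halide-sensitive YFP; corrector assay measuring rescue of mutant channel to the surface after 24 h compound exposure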
MPTP block = blocks calcium-induced mitochondrial swelling; isolated mouse mitochondria, Ca2+ swelling absorbance, 30 min; inhibition, % at 10 µM; 1.4% of 360,000 active;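 active = inhibition of 50% or more, scaled per plate between neutral and stimulator controls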;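 note: 0% = DMSO wells given calcium and 100% = 1 mM EGTA wells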
NRP1-CendR mod = modulators of CendR peptide binding to human neuropilin-1 | inhibition, % at 25 µM | 0.85% of 360,000 active | AID 602438 | O14786 | FAM-RPARPAR peptide binding to NRP-1, fluorescence polarization;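 active = inhibition or corrected inhibition above about 18%, plus a signal ratio from 0.5 to 1.5, limit read from the data, passing the limit was not always enough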
ATG4B inh = inhibitors of human ATG4B cysteine protease. Q9Y4P1. ATG4B cleavage of LC3-PLA2, NBD-HPC fluorescence, 1 h. inhibition, % at 8.33 µM. 0.51% of 340,000 active. AID 504462; in the data active = inhibition above about 40%
Target sequence (Q9Y4P1 whole entry, looked up): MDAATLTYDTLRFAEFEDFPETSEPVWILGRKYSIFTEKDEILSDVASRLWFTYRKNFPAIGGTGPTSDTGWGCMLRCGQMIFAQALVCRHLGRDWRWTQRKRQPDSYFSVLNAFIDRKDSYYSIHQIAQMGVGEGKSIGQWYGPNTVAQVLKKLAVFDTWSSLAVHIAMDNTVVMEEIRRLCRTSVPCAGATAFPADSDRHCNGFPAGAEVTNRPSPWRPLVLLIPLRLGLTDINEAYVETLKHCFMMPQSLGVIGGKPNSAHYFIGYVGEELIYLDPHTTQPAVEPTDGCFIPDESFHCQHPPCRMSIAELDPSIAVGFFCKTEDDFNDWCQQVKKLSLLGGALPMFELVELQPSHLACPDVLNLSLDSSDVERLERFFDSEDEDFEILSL
SKN-1 inh = C. elegans SKN-1 inhibition | C. elegans VP596 Pgst-4::GFP/RFP ratio, acrylamide-induced, 24 h | inhibition, % at 21.8 µM | 0.49% of 360,000 active;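 active = interference check ratio from 0.5 to 1.5 plus GFP to RFP signal ratio inhibition reaching or exceeding a fixed threshold, cut at about 30% in these data, passing the limit was not always enough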
Starred values were filed as active, the others as inactive; x = not tested or not shown; ! = a repeat was not active.

SMILES	F508del corr	MPTP block	NRP1-CendR mod	ATG4B inh	SKN-1 inh
O=C(Nc1ccc(-c2nnc3n2CCCCC3)cc1)c1ccco1	x	1.6	33.6*	-3.8	6.6
Clc1ccc(N2CCN(c3ccnc(Cl)n3)CC2)cc1	0.3	4.8	0.2	0.6	56.7*
O=C(CSc1nccn1Cc1ccc(F)cc1)NC1CCCCC1	0.9	0.7	24.8*	x	9.1
NCCCC[C@H]1CN=C(N)N1CCC12CC3CC(CC(C3)C1)C2	0.4	8.4	37.5*	-7.1	3.6
C(=N\Nc1nc(-c2ccccc2)cs1)/c1ccco1	x	2.0	-2.6	9.7	47.4*
O=C(O)C(Oc1ccc2c(c1)oc(=O)c1ccccc12)c1ccccc1 (stereo not drawn)	0.0	0.2	1.3	-5.1	-4.6
Cn1c(=O)c2ncn(CC(=O)Nc3ccc(N4CCOCC4)cc3)c2n(C)c1=O	x	-1.1	-1.3	8.0	6.4
NC(=O)C1CCCN(CC(O)COCc2ccc(Cl)cc2)C1 (stereo not drawn)	-4.1	0.5	-3.6	-0.1	2.1
O=C(CN1CCOCC1)NCC[C@H]1CC[C@@H](NC(=O)c2ccccc2F)[C@H](CO)O1	-1.8	x	x	x	x
COCC(=O)N1C[C@H](C)[C@H](OC)CN(C)C(=O)c2cc(NC(=O)C3CCC3)ccc2OC[C@H]1C	3.2	x	x	x	x
CCCCNc1cc(=O)oc2ccccc12	x	1.3	-13.4	-2.4	29.6*
COc1cccc(C(c2sc3ncnn3c2O)N2CC(C)OC(C)C2)c1 (stereo not drawn)	-1.2	-2.0	5.1	-2.5	35.4*
N#C/C(=C\c1ccco1)Sc1nc2ccccc2s1	x	3.3	-13.1	5.2	44.5*
O=C(c1cccc([N+](=O)[O-])c1)N1CCN(c2cccc(Cl)c2)CC1	x	0.3	2.3	1.6	-0.1
C=CCn1nc(-c2ccccc2)cc1C(=O)OCC	-3.0	0.6	27.7*	2.1	-2.5
CC(=O)Nc1ccc(S(=O)(=O)NNC(=S)NCc2ccco2)cc1	0.3	-0.1	5.3	9.6	9.3
CCCN(CC(=O)Nc1ccccc1C)C(=O)c1ccc(C2SCCS2)cc1	-0.1	0.1	25.7*	6.5	1.3
O=C(Nc1ccccc1N1CCOCC1)c1ccc(N2CCCC2=O)cc1	0.9	-0.4	25.4*	-8.4	2.9
COc1cccc2c1NC(C(=O)O)C1CC=CC21 (stereo not drawn)	x	14.0	42.1*	18.4	0.7
CCNC(=O)C[C@@H]1CC[C@@H]2[C@H](COc3ccc(NC(=O)NC(C)C)cc3C(=O)N2C)O1	3.0	x	x	x	x
O=C1c2ccccc2C(=O)c2c(NCCCN(CCO)CCO)cccc21	3.6	5.9	-1.4	-7.8	40.7*
CC(C)NC(=O)c1ccc(COc2cccc3ccccc23)o1	9.8*	3.4	-25.0	x	2.7
Cc1ccc(NC(=S)NCc2cccs2)cc1	x	0.4	1.3	-0.1	-10.9
COc1cccc(S(=O)(=O)N2C[C@@H]3N[C@H](C2)C3c2ccc(-c3cccc(C)c3)cc2)c1 (stereo partly drawn)	12.1*!	x	x	x	x
CCOc1cc(C(=S)N2CCOCC2)ccc1OS(=O)(=O)c1ccc(OC)cc1	1.6	-0.4	29.6*	-5.5	34.4
SMILES	F508del corr	MPTP block	NRP1-CendR mod	ATG4B inh	SKN-1 inh
Cc1noc(C)c1NC(=O)N[C@H]1CC[C@@H](CC(=O)Nc2ccccc2)O[C@H]1CO	1.2	x	x	x	x
CN1C(=O)c2cc(NC(=O)c3ccc(C(F)(F)F)cc3)ccc2OC[C@@H]2O[C@H](CC(=O)O)CC[C@H]21	3.5	x	x	x	x
CCCN(C)C[C@@H]1Oc2cc(C3=CCCCC3)ccc2S(=O)(=O)N([C@@H](C)CO)C[C@@H]1C	-1.5	x	x	x	x
COc1ccc(S(=O)(=O)Nc2ccc3c(c2)C(=O)N([C@H](C)CO)C[C@H](C)[C@H](CN(C)S(=O)(=O)c2cn(C)cn2)O3)cc1	-1.7	x	x	x	x
COc1ccc(S(=O)(=O)N(C)C[C@H]2Oc3ccc(NC(=O)Nc4ccccc4)cc3CC(=O)N([C@@H](C)CO)C[C@H]2C)cc1	-1.0	x	x	x	x
C[C@@H]1CN([C@H](C)CO)S(=O)(=O)c2ccc(-c3cncnc3)cc2O[C@H]1CN(C)C(=O)CC1CC1	1.2	x	x	x	x
COc1ccc(C(=O)OCC(=O)N2CCN(S(=O)(=O)c3ccc(C)cc3)CC2)cc1[N+](=O)[O-]	4.0	-0.3	26.2*	-2.9	-8.5
Cc1c(C(=O)Nc2cccc(C(F)(F)F)c2)oc2ccc(S(=O)(=O)N3CCOCC3)cc12	1.6	3.1	-5.3	-5.0	36.3*
c1ccc(CSc2ccc(-c3ccco3)nn2)cc1	x	2.1	-10.7	5.1	36.1*
Cc1cc(Br)c(NC(=O)C(C)Sc2nnnn2C)c(Br)c1 (stereo not drawn)	11.9*	-0.2	7.5	-11.1	0.5
COc1ccccc1-c1ccc2c(c1)O[C@H](CN(C)Cc1ccc3c(c1)OCO3)[C@H](C)CN([C@H](C)CO)S2(=O)=O	-0.8	x	x	x	x
CC(=O)Nc1ccc(NS(=O)(=O)c2ccc(Cl)s2)cc1	-0.2	-1.2	-28.0	-0.8	0.6
C[C@H]1CN([C@@H](C)CO)C(=O)c2cc(-c3cccnc3)cnc2O[C@H]1CN(C)C	1.2	x	x	x	x
CC(C)NC(=O)N(C)C[C@@H]1Oc2ccc(NC(=O)CCCCCC(=O)Nc3ccccc3N)cc2CC(=O)N([C@H](C)CO)C[C@@H]1C	-1.5	x	x	x	x
NC(=O)c1ccccc1N/C=C/C(=O)c1ccc(Cl)cc1	x	-1.2	-2.9	-4.3	6.7
Cc1c(C(=O)N(C)Cc2ccccc2)oc2ccc(S(=O)(=O)N3CCCC3)cc12	x	2.8	24.6*	-7.8	12.1
COc1ccccc1-c1ccc2c(c1)[C@@H]1[C@@H](CCN1S(=O)(=O)c1cccc(F)c1)[C@H](CO)N2	1.2	x	x	x	x
Cc1c(C(=O)Nc2ccc(Oc3ccccc3)cc2)sc2nc3n(c(=O)c12)CCC3	x	-1.6	6.7	-11.1	-3.1
Cc1[nH]c2ccccc2c1C(=O)/C=C/c1ccccc1	x	-2.0	-14.1	-8.4	53.0*
C[C@@H]1CCCCO[C@@H](CN(C)C(=O)Nc2ccc(F)cc2)[C@H](C)CN([C@H](C)CO)C(=O)c2cc(NC(=O)Cc3ccccc3)ccc2O1	-0.8	x	x	x	x
CCC(=O)N(C)C[C@H]1Oc2cc(-c3ccc(C#N)cc3)ccc2S(=O)(=O)N([C@@H](C)CO)C[C@@H]1C	0.5	x	x	x	x
Cc1cc(-n2c(C)cc(C(=O)CSc3nc(N)cc(=O)[nH]3)c2C)no1	0.8	23.0	-10.1	-11.1	-8.1
COc1ccccc1S(=O)(=O)N(C)C[C@H]1Oc2cc(/C=C/c3ccccc3)ccc2S(=O)(=O)N([C@H](C)CO)C[C@@H]1C	3.3	x	x	x	x
COc1ccc2c(c1)c(C(=O)N/N=C/c1ccc(Br)cc1)c(C)n2C	-1.8	0.9	26.0*	-8.9	9.0
